This passage reports activity change, negative = inhibition, Potency and outcome results from PubChem BioAssay (NCATS).

Unmarked numbers belong to inactive results. Inconclusive results are not listed. The source made the active and inactive calls. Unless noted, calls follow the shape of the dose curve; as a rule, active = well fitted curve in the direction sought with a large enough effect; inconclusive = small, poorly fitted or top-dose-only effect, or another doubt; inactive = no such curve, though single readings can be large; an effect the other way counts as inactive or inconclusive.

Assay [1] can be described thus: AP1 Signaling Pathway (AID 357; active = well fitted curve in either direction with a large enough effect, not every such curve was filed as active;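 also: ME-180 reporter cells stimulated with EGF at its EC50 level; % is scaled to controls: 0 for no effect and ±100 for the full control effect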). The following applies: ME-180 (cervical carcinoma) AP-1-bla reporter, EGF-induced, beta-lactamase ratio, 5 h; at 17.2 µM (top of the series) unless noted. In a few lines:
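Read-out was the 460nm/530nm emission ratio (excitation 405nm) after CCF4 loading for 2.5 hours at room temperature. Cells carried an AP-1-driven beta-lactamase reporter, were stimulated with EC50 EGF plus compound for 5 hours, and AC50 values came from titrations.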

Assay [2] concerns the target Cytochrome P450 1A2 (Homo sapiens) (UniProt P05177). In words: p450-cyp1a2 (AID 410; calls by dose curve; also: potency is read from the fitted curve at half-maximal effect;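 as to activity change, negative = inhibition: -100% = full effect of reference inhibitor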). In a few lines:
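Human CYP1A2 (20nM) demethylated Luciferin-ME at its Km (100uM) in 100mM KPO4. After 10 min compound preincubation, NADPH regeneration ran the reaction 60 min at room temperature. Luciferin was read by luminescence, normalized to 57 uM furafylline.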

A short description of assay [3]: NFAT Signaling Pathway (AID 444; active = well fitted curve in either direction with a large enough effect, not every such curve was filed as active;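 also: carbachol stimulus at about its EC50 of 1 µM final; % is scaled to controls: 0 for no effect and ±100 for the full control effect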). The following applies: Jurkat NFAT-bla M1, carbachol, beta-lactamase ratio, 5 h; at 17.2 µM (top of the series) unless noted. The method, boiled down: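 Read-out: CCF4 FRET ratio (460 nm/530 nm) after 1 h RT dye loading, used for %activity and AC50 from titration series. Cells: Jurkat NFAT-β-lactamase/M1 line, treated with compound plus 1 uM carbachol for 5 h, 37 °C.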

For assay [4], the target named is Glucocorticoid receptor (Homo sapiens) (UniProt P04150). In words: GR-GFP Redistribution (AID 450;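 active = compounds whose dose series gives a full or clear partial fitted curve of increased nuclear translocation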; also: potency is read from the fitted curve at half-maximal effect). As to conditions: U2OS GR-GFP nuclear translocation, laser cytometry, 2 h.
Sequence of Glucocorticoid receptor (Homo sapiens) (P04150 whole entry, looked up, the tested form may be a part): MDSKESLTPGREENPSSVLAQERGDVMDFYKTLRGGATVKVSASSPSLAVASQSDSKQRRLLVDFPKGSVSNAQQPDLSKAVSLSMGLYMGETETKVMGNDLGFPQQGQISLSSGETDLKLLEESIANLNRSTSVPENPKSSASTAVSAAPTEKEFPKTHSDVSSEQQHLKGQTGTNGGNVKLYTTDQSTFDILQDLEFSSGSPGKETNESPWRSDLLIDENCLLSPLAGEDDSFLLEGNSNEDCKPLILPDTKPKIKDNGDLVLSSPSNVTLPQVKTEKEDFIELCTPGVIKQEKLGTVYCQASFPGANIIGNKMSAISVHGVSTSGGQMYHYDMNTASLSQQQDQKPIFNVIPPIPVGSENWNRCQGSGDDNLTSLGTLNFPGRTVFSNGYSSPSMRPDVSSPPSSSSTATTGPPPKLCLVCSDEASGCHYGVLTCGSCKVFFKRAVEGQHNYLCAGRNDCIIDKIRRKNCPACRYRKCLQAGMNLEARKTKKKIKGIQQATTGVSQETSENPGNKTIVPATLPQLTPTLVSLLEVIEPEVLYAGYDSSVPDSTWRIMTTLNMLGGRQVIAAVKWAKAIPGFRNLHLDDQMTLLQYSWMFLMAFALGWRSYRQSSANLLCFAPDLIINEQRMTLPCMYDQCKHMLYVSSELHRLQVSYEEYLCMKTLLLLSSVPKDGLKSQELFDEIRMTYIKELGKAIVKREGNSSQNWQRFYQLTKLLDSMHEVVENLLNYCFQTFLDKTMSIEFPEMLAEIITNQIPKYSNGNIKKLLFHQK
For assay [5] the target is unchanged. Description: GR-EFC Redistribution (AID 451; calls by dose curve; also: potency is read from the fitted curve at half-maximal effect). As to conditions: CHO-K1 GR-EFC translocation, beta-gal luminescence, 2 h. In a few lines: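 Translocation of GR-ED fusion to nuclear EA restores b-gal, read by luminescence after 1 h room-temperature detection. Engineered CHO-K1 biosensor cells, 1,000/well, exposed 2 h at 37 C to titrations up to 46 uM final.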

For assay [6], the target named is 3',5'-cyclic-AMP phosphodiesterase 4B (Homo sapiens) (UniProt Q07343). Description: qHTS Assay for Inhibitors of PDE-IV (AID 607; active = well fitted activation curve with a large enough effect in the main read-out, with a control signal flat, not every such curve was filed as active; also: % of control where 0% means no effect). In a few lines: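 Live HEK293 cells with a modified cyclic nucleotide-gated (CNG) channel report intracellular cAMP via membrane-potential dye fluorescence (ex 535/em 590 nm). Endogenous PDE-IV was targeted. Compounds were tested at up to 22.9 uM final; RO 20-1724 100 uM served as control.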
Sequence of 3',5'-cyclic-AMP phosphodiesterase 4B (Homo sapiens) (Q07343 whole entry, looked up): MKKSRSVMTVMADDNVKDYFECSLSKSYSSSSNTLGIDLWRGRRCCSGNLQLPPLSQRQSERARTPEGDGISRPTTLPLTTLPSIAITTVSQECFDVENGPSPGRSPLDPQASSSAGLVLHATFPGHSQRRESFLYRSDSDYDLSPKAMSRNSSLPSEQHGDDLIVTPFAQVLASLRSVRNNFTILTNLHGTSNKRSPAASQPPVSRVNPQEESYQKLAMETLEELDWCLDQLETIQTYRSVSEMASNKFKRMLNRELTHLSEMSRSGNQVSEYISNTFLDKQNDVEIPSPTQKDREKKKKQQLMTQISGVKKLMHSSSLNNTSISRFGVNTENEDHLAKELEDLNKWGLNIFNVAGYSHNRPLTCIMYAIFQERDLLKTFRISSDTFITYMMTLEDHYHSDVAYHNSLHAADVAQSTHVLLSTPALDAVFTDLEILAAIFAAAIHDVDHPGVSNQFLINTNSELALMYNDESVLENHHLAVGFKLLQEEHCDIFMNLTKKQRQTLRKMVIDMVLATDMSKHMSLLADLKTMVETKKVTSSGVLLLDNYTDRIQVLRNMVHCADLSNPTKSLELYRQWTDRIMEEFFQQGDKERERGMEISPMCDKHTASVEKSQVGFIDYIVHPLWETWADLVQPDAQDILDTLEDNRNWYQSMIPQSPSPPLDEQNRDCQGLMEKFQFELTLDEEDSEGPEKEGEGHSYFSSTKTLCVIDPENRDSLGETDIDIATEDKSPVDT

Assay [7] is described as follows: Stat Signaling Pathway (AID 446; active = well fitted curve in either direction with a large enough effect, not every such curve was filed as active;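 also: ME-180 cervical cancer cells given 40 pM IL-6 alongside compound; SIE-controlled beta-lactamase reporter measured as 460/530 nm FRET emission ratio; % is scaled to controls: 0 for no effect and ±100 for the full control effect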). The method, boiled down: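 IL-6/STAT signaling read in ME-180 cells via an SIE beta-lactamase reporter. Stimulus was 40 pM IL-6 (its AC50) for 5 hrs, so both activation and inhibition register.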
Assay [8] deals with Guanine nucleotide-binding protein G(i) subunit alpha-1 (Homo sapiens) (UniProt P63096). In words: qHTS Assay for Inhibitors of RGS12 GoLoco Motif Activity (Green Fluorophore) (AID 879).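 Also: 0% = labeled peptide with Gαi1 and full inhibition = labeled peptide alone without protein; negative values mean loss of peptide binding seen as reduced polarization.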 In a few lines:
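Fluorescence polarization assay: 50 nM Gαi1 with 10 nM FITC-labeled RGS12 GoLoco peptide in 10 mM Tris pH 7.5, 150 mM NaCl, 0.1 mM GDP, 0.05% NP40, 10 min at room temperature with compound.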

The target in assay [9] is Cytochrome P450 3A4 (Homo sapiens) (UniProt P08684). In words: qHTS Assay for Activators of Cytochrome P450 3A4 (AID 885). Also: nearly all actives have a fitted effect of over 65% in size. In a few lines:
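Quantitative HTS format: compounds preincubated with 20nM human CYP3A4 and Luciferin-PPXE substrate at KM, reaction started by NADPH regeneration, stopped after 60 min, luciferase luminescence read 20 min later.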
(In qHTS, concentration-response curves come from the screen itself.)

Assay [10] can be described thus: qHTS Assay for Identification of Small Molecule Antagonists for NFkB Signaling Pathway (AID 895; active = well fitted inhibition curve with a large enough effect in the signal ratio, with a control signal flat, not every such curve was filed as active; the % refers to the signal ratio; also: potency is read from the fitted curve at half-maximal effect). In a few lines: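 Beta-lactamase reporter read-out (460 and 530 nm emission ratio, 405 nm excitation, 2 hrs substrate loading RT) after 5 hr stimulation with 10 pM TNF alpha in compound-treated NFkB-bla ME-180 cells in low-serum medium.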
The nature of assay [11]: qHTS Assay for Identification of Small Molecule Agonists for Thrombopoietin (TPO) Signaling Pathway (AID 917). Also: % is scaled to controls: 0 for no effect and ±100 for the full control effect. In a few lines:
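We measured Glycoprotein IIb promoter–luciferase output in IL-3-starved Ba/F3 murine cells expressing the human TPO receptor after 24 hrs at 37 C with compounds and 26 pM TPO.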

Assay [12] has as its target Muscarinic acetylcholine receptor M1 (Rattus norvegicus) (UniProt P08482). Description: qHTS Assay for Antagonists of Acetylcholine Muscarinic M1 Receptor: Kinetic Measurement of Intracellular Calcium Response (AID 943). Also: nearly all actives have a fitted effect of over 75% in size. Also: potency is read from the fitted curve at half-maximal effect.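 As to activity change, negative = inhibition: Fluo-4 calcium signal as peak divided by basal fluorescence over 4 min.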 In a few lines:
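CHO cells stably expressing rat M1 were loaded with no-wash Fluo-4 dye for 1 h at 37C, pre-incubated 10 min with compound, then challenged with EC80 carbachol (100 nM final); kinetic calcium read 4 min, peak/basal ratio.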

Assay [13] concerns the target Pyruvate kinase (Leishmania mexicana) (UniProt Q27686). Description: qHTS Validation Assay for Inhibitors of Leishmania Mexicana Pyruvate Kinase (AID 945).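 Also: 0% = DMSO only neutral control wells.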 In a few lines:
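Luminescent ATP detection (PKLight) after a 1 h room-temperature reaction of 0.2 nM LmPYK E451W mutant with 0.5 mM PEP and 0.1 mM ADP at pH 7.2. Activity is normalized to DMSO-only control wells.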

Assay [14] has as its target Pyruvate kinase PKM (Homo sapiens) (UniProt P14618). Description: qHTS Assay for Activators of Human Muscle Pyruvate Kinase (AID 954; active = well fitted curve in the direction sought with a large enough effect, not every such curve was filed as active;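 also: 0% = uninhibited enzyme and -100% = no enzyme or full thiadiazolimine inhibition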). The method, boiled down: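 Enzyme was run at intermediate activity so both inhibitors and activators could be detected. ATP formed from ADP and PEP by 0.1 nM human PKM2 during a 1 h room-temperature incubation was quantified by coupled luciferase luminescence.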

Assay [15] has as its target Alpha-galactosidase (Coffea arabica) (UniProt Q42656). In words: Counterscreen for Glucocerebrosidase Inhibitors: qHTS Assay for Coffee Bean alpha-Galactosidase at pH 4.5 (AID 957).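 Also: plate controls were enzyme alone for no effect and no enzyme for full effect.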 The method, boiled down:
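Green coffee bean enzyme (2 nM final) was incubated with compounds (0.7 nM to 77 uM) and 4-methylumbelliferyl alpha-D-galactopyranoside (80 uM final) in 50 mM citric acid, 0.005% Tween-20, pH 4.5, 20 min at room temperature; AC50 from Hill fits.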
A general note: Counterscreens check selectivity or assay interference.

Assay [16] deals with Alpha-galactosidase A (Homo sapiens) (UniProt P06280). In words: Counterscreen for Glucocerebrosidase Inhibitors: qHTS Assay for Human alpha-Galactosidase at pH 4.5 (AID 992). Also: 0% is about no effect. The method, boiled down:
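Read-out is 4-methylumbelliferone fluorescence (365 nm excitation, 440 nm emission) after a pH 10 NaOH/glycine stop. Reactions held 2 nM enzyme and 80 uM substrate at pH 4.5 for 20 min at room temperature.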

Assay [17] has as its target alpha-glucosidase (Oryza sativa, rice) (UniProt Q653V4). Description: Counterscreen for Glucocerebrosidase Inhibitors: qHTS Assay for Rice alpha-Glucosidase at pH 5.0 (AID 997).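 Also: 0% = full activity with enzyme and -100% = basal without enzyme.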 The method, boiled down:
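Rice alpha-glucosidase (4 nM final) with 400 uM 4-methylumbelliferyl-alpha-D-glucopyranoside in citrate buffer pH 5.0, 20 min at room temperature, stopped at pH 10; fluorescence 365/440 nm, compounds 0.7 nM–77 uM, AC50 from Hill fits.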

In assay [18] the target is Alpha-galactosidase (Coffea arabica) (UniProt Q42656). In words: Counterscreen for Glucocerebrosidase Inhibitors: qHTS Assay for Coffee Bean alpha-Galactosidase at pH 5.9 (AID 998).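 Also: plate controls were uninhibited enzyme for no effect and no-enzyme basal signal for full effect.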 In a few lines:
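Compounds were titrated from 0.7 nM to 77 uM against green coffee bean alpha-galactosidase (2 nM) using 80 uM fluorogenic 4-methylumbelliferyl substrate. After 20 min at room temperature, reactions were stopped at pH 10 and read by fluorescence.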

In assay [19] the target is Mitogen-activated protein kinase 10 (Mus musculus) (UniProt Q61831). In words: JNK3 AlphaScreen Assay (AID 530; active = well fitted curve in either direction with a large enough effect, not every such curve was filed as active). In a few lines:
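Room-temperature AlphaScreen kinase assay; pre-activated HepG2 lysate as JNK3 source, biotin-GST-cJun(1-79) substrate, 10 uM ATP, compound 15 min preincubation.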
Background: Alpha assays give light when donor and acceptor beads are brought close together.

The target of assay [20] is Cytochrome P450 2C9 (Homo sapiens) (UniProt P11712). In words: qHTS Assay for Inhibitors and Substrates of Cytochrome P450 2C9 (AID 883). Also: % is scaled to controls: 0 for no effect and ±100 for the full control effect; nearly all actives have a fitted effect of over 60% in size. The method, boiled down:
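Turnover of Luciferin-H (100uM, KM) by 10nM human CYP2C9 was measured over 60 min at 37C with NADPH regeneration; inhibitors and some substrates reduce luminescence. Data normalized to sulphaphenazole 57uM.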

The target in assay [21] is Cytochrome P450 2C19 (Homo sapiens) (UniProt P33261). In words: qHTS Assay for Inhibitors and Substrates of Cytochrome P450 2C19 (AID 899). Also: nearly all actives have a fitted effect of over 60% in size. Also: potency is read from the fitted curve at half-maximal effect. In a few lines:
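Reactions contain 5nM enzyme, 10uM Luciferin-H EGE (KM) and 50mM KPO4; compound preincubates 10 min at 37C, NADPH regeneration starts turnover for 60 min. Luminescence after detection reagent gives activity.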

The target in assay [22] is Cytochrome P450 2D6 (Homo sapiens) (UniProt P10635). In words: qHTS Assay for Inhibitors and Substrates of Cytochrome P450 2D6 (AID 891).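 Also: luciferin methyl ether substrate demethylated by CYP2D6 with NADPH regeneration; % is scaled to controls: 0 for no effect and ±100 for the full control effect; nearly all actives have a fitted effect of over 60% in size.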 The method, boiled down: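 Human CYP2D6 (5 nM) with 30 uM Luciferin-ME EGE (at Km) in 100 mM KPO4, compound preincubated 10 min, then NADPH regeneration system for 60 min at room temperature. Luciferin read by luminescence; normalized to 1.43 uM quinidine.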

The nature of assay [23]: qHTS Assay for Identification of Small Molecule Antagonists for Thrombopoietin (TPO) Signaling Pathway (AID 918). Also: potency is read from the fitted curve at half-maximal effect; nearly all actives have a fitted effect of over 60% in size. The following applies: TPO-dependent cell signaling reporter, antagonist mode. The method, boiled down:
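Murine Ba/F3 cells stably expressing human TPO receptor and a Glycoprotein IIb promoter–luciferase reporter were IL-3-starved overnight, treated with compounds plus TPO (26 pM final, its EC50) for 24 hrs at 37 C, then read by luminescence.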

The target of assay [24] is Pyruvate kinase PKM (Homo sapiens) (UniProt P14618). In words: qHTS Assay for Inhibitors of Human Muscle Pyruvate Kinase (AID 958). In a few lines: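 A coupled luminescent readout tracked ATP made from ADP by purified PKM2. Final conditions included 0.1 nM enzyme, PEP and ADP at 0.5 and 0.1 mM, pH 7.2 imidazole buffer with BSA, and a one-hour room-temperature reaction.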
Sequence of Pyruvate kinase PKM (Homo sapiens) (P14618 whole entry, looked up): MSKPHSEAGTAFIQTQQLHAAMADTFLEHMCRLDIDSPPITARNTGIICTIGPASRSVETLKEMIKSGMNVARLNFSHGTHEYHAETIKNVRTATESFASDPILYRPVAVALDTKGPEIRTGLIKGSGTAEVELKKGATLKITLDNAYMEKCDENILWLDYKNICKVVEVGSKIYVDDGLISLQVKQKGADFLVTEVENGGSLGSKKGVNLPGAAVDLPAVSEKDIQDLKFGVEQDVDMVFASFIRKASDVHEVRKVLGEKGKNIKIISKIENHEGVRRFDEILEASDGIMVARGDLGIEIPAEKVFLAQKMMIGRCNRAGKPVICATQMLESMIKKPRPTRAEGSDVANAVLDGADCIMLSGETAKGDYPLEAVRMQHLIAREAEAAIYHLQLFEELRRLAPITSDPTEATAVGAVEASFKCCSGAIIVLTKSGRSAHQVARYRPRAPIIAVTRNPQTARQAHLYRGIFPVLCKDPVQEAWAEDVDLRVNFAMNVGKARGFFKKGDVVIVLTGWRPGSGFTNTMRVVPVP

Sequence of Alpha-galactosidase (Coffea arabica) (Q42656 whole entry, looked up): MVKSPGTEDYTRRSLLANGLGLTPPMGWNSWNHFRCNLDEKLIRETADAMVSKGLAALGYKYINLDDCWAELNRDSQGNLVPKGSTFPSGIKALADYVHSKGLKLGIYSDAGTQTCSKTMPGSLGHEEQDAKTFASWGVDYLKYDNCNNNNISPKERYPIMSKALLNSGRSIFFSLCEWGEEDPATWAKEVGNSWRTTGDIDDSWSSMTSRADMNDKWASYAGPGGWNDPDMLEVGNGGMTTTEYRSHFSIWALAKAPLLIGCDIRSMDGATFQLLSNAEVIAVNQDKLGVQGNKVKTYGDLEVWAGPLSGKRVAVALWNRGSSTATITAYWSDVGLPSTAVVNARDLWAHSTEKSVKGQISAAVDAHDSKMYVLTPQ
Sequence of Cytochrome P450 1A2 (Homo sapiens) (P05177 whole entry, looked up): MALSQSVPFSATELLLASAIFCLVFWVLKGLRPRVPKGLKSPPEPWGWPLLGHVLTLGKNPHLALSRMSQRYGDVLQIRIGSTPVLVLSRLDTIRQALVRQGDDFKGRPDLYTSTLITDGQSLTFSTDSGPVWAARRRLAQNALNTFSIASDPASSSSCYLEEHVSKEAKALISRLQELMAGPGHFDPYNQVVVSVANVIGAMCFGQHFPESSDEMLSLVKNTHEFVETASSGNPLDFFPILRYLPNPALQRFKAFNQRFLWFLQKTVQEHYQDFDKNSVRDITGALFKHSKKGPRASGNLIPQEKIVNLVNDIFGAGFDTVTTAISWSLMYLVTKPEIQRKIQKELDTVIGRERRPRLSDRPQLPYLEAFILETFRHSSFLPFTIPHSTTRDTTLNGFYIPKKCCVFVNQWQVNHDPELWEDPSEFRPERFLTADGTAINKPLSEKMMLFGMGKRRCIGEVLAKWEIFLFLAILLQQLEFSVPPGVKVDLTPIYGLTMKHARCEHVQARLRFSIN
Sequence of Cytochrome P450 3A4 (Homo sapiens) (P08684 whole entry, looked up): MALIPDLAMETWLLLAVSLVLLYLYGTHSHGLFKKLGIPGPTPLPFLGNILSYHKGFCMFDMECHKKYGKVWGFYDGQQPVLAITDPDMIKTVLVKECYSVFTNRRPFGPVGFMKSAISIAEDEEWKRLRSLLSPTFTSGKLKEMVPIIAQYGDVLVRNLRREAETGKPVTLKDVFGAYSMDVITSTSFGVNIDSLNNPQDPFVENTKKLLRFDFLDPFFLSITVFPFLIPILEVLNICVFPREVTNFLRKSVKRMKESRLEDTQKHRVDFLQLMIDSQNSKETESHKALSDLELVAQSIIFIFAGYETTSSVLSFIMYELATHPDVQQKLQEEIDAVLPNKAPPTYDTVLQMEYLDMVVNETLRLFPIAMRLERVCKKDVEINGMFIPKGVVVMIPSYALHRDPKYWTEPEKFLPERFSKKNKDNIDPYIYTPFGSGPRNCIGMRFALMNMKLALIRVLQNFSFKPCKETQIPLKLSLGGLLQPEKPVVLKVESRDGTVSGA
Sequence of Muscarinic acetylcholine receptor M1 (Rattus norvegicus) (P08482 whole entry, looked up): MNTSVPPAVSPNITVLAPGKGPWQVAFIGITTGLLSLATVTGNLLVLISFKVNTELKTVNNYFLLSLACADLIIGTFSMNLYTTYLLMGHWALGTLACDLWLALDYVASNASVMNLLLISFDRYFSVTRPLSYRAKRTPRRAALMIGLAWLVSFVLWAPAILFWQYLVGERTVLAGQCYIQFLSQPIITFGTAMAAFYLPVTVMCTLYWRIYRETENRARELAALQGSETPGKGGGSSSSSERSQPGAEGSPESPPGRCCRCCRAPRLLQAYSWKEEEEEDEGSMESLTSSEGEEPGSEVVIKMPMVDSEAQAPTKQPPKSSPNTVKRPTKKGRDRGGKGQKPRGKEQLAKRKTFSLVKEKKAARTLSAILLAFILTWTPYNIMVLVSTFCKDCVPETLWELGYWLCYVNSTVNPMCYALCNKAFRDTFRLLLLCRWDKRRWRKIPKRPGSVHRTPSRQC
Sequence of Pyruvate kinase (Leishmania mexicana) (Q27686 2-499 E452W): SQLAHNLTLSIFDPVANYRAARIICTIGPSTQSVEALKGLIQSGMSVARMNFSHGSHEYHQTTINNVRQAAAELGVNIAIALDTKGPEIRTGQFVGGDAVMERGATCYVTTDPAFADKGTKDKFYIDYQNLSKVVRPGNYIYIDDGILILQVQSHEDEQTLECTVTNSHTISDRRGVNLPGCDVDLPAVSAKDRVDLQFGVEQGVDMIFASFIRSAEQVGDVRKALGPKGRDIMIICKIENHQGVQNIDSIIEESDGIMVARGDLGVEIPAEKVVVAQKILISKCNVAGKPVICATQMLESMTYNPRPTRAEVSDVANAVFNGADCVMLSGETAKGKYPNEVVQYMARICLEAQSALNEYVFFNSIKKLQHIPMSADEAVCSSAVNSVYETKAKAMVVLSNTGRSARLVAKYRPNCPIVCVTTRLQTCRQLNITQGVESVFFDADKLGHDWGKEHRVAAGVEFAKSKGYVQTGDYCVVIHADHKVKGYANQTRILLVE
Sequence of Cytochrome P450 2C19 (Homo sapiens) (P33261 whole entry, looked up): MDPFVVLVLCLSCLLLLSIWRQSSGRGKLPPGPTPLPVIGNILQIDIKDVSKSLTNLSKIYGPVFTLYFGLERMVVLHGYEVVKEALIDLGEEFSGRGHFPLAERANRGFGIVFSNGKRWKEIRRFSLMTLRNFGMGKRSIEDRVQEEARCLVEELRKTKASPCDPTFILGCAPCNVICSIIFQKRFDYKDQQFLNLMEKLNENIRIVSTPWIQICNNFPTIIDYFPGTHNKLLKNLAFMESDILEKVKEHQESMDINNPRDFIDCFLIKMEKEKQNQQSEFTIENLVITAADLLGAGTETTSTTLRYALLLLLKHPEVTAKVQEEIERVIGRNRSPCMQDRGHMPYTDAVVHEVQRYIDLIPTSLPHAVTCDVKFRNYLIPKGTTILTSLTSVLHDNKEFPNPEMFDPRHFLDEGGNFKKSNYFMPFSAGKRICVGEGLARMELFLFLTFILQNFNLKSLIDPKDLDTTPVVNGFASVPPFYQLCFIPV

`CC1(C)[C@@H]2CC[C@]1(C)CN(CCC[N+](C)(C)C)C2`: the activity change, negative = inhibition in [1] is -4.07% [at 7.69 µM]; in assay [2], -6.8% [at 2.29 µM]; in assay [3], -12.6% [at 7.69 µM]. Besides, the Potency is more than 46 µM in assay [4] and more than 9.22 µM in assay [5]. Also, in assay [6], the result was inactive.

With `O=c1[nH]c(=O)n(Cc2ccco2)c(O)c1C=NCCN1CCOCC1`, the activity change, negative = inhibition in assay [1] was 12.8%; in [3] it was -0.917%. Further, the molecule was called inactive in assay [7]. Moreover, the Potency in assay [4] is more than 20.6 µM.

With `O=C(c1ccco1)C12CN3CN(CN(C3)C1)C2`, the activity change, negative = inhibition in [1] is 4.87%; in [3], -11.2%. Also, the call in assay [7] was inactive. Also, the Potency in assay [4] is more than 20.6 µM.

`C=CCN1C[C@@H](C)N([C@H](c2ccc(C(=O)N(CC)CC)cc2)c2cccc(OC)c2)C[C@H]1C`: the activity change, negative = inhibition in assay [1] is -9.21% [at 38 µM]. For the same molecule, the Potency entry in [2], in assay [8], in [9] and in assay [13] was “inactive” throughout. The Potency is more than 46 µM in assay [4], more than 46 µM in assay [5], 5.01 µM (active) in [10] and 14.1 µM (active) in [12]. The call in assay [6], in assay [11], in assay [14], in assay [15], in assay [16] and in assay [17] was inactive. In addition, the molecule was called inactive in assay [18].

For `O=C(CCCN1CCC2(CC1)C(=O)N(CCc1ccc(N=C=S)cc1)CN2c1ccccc1)c1ccc(F)cc1`, the activity change, negative = inhibition in assay [1] was -2.99% [at 38 µM]. Moreover, the Potency entry in assay [2] and in assay [20] was “inactive” throughout. Besides, the call in [7], in [19] and in assay [6] was inactive. Moreover, the Potency in assay [4] was more than 46 µM; in [5] it was more than 46 µM; in assay [21], 3.16 µM (active).

Turning to `COC[C@@H]1OC(=O)c2coc3c2[C@]1(C)C1=C(C3=O)[C@H]2CCC(=O)[C@]2(C)C[C@@H]1OC(C)=O`, the activity change, negative = inhibition in assay [1] was -78.2% [at 38 µM] (active). The Potency result in [2], in assay [20], in assay [22] and in assay [21] was “inactive” throughout. The Potency in assay [4] and in assay [5] was more than 46 µM in each case. Also, the molecule was classed as inactive in assay [6].

Turning to `C=CCN1CCc2cccc3c2[C@@H]1Cc1ccc(O)c(O)c1-3`, the activity change, negative = inhibition in assay [1] is -21.9% [at 38 µM]. The figures for the Potency in [2], in assay [4] and in assay [23] were 3.16 µM (active), more than 46 µM and 10 µM (active), respectively. In addition, the outcome in assay [7], in [6], in assay [15], in assay [16] and in assay [17] was inactive. The Potency entry in assay [9], in assay [12], in assay [13] and in assay [24] was “inactive” each time.

As for `COc1ccc2c(c1OC)C(=O)OC2c1c(O)n(C2CCCCC2)c(=O)[nH]c1=O` (centres undefined), the results for the activity change, negative = inhibition in assay [1] and in assay [3] were -13.3% and -3.36%, respectively. In addition, the result in [7] was inactive. The Potency in [4] is more than 20.6 µM.
